The panel holds about 79,000 compounds, 15% with a hit somewhere; the sample as a whole holds those more often. The source made the active and inactive calls. Cut-off read from the data, not from the text of the source: active = growth inhibition above about 70%; inactive = the rest.
What was measured:
[1] = NCI Yeast Anticancer Drug Screen. Data for the mec2-1 strain (AID 157); details: S. cerevisiae mec2-1 strain, active compounds read high
Procedure, shortened: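 Mutant yeast (mec2-1) grown with compound; growth inhibition relative to vehicle control reported.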

[2] = NCI Yeast Anticancer Drug Screen. Data for the rad14 strain (AID 159);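 note: 0% = growth of vehicle-treated control cultures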; details: S. cerevisiae rad14 strain growth inhibition, active compounds read high
Procedure, shortened: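 Compound-treated yeast with a defined DNA-repair lesion; growth inhibition normalised to vehicle-treated cultures.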

[3] = NCI Yeast Anticancer Drug Screen. Data for the sgs1 mgt1 strain (AID 161);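 note: 0% = growth of cultures given vehicle only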; details: S. cerevisiae sgs1 mgt1 strain, active compounds read high
Procedure, shortened: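 Yeast cells carrying a defined DNA-repair defect were exposed to test compounds. Growth inhibition was measured relative to vehicle-treated controls.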

[4] = NCI Yeast Anticancer Drug Screen. Data for the CLN2oe strain (AID 163);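 note: 0% = growth of vehicle-only control cultures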; details: S. cerevisiae CLN2oe strain, active compounds read high
Procedure, shortened: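 Compounds are applied to yeast harbouring a defined cell-cycle control change; reduced growth compared with vehicle-treated controls gives the value.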

[5] = NCI Yeast Anticancer Drug Screen. Data for the cln2 rad14 strain (AID 165);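 note: 0% = growth equal to vehicle treated cultures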; details: S. cerevisiae cln2 rad14 strain, active compounds read high
Procedure, shortened: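 Readout is yeast growth inhibition versus vehicle-treated controls, using a strain with cln2 and rad14 alterations exposed to compound.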

[6] = NCI Yeast Anticancer Drug Screen. Data for the bub3 strain (AID 167); details: S. cerevisiae bub3 mutant strain, active compounds read high
Procedure, shortened: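 Growth of a checkpoint-deficient yeast mutant is measured after compound exposure. Values represent inhibition relative to vehicle.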

[7] = NCI Yeast Anticancer Drug Screen. Data for the wt2 strain (AID 169);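 note: 0% = growth of vehicle-treated yeast cultures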; details: S. cerevisiae wt2 strain growth inhibition, active compounds read high
Procedure, shortened: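 Against vehicle-treated controls, the growth of yeast exposed to each compound was compared, and the inhibition was recorded.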

[8] = NCI Yeast Anticancer Drug Screen. Data for the mlh1 strain (AID 171);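 note: 0% = growth of vehicle-treated control cultures of the same strain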; details: S. cerevisiae mlh1 strain growth inhibition, active compounds read high
Procedure, shortened: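 Measured: yeast growth. Reference: vehicle-treated controls. Organism: strain with a defined alteration affecting DNA damage repair or cell cycle control, treated with compound.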

[9] = NCI Yeast Anticancer Drug Screen. Data for the sgs1 strain (AID 173);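 note: 0% = growth of vehicle-only control cultures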; details: S. cerevisiae sgs1 mutant, active compounds read high
Procedure, shortened: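 Each compound was added to cultures of the altered yeast strain. Growth was recorded, and inhibition was derived by comparison with vehicle controls.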

[10] = NCI Yeast Anticancer Drug Screen. Data for the mlh1 rad18 strain (AID 175); details: S. cerevisiae mlh1 rad18 strain growth inhibition, active compounds read high
Procedure, shortened: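 Genetically defined yeast (DNA repair-deficient) exposed to compounds; growth inhibition determined relative to vehicle.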

[11] = NCI Yeast Anticancer Drug Screen. Data for the rad18 strain (AID 177); details: S. cerevisiae rad18 mutant growth inhibition, active compounds read high
Procedure, shortened: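 Vehicle-treated cultures served as the baseline for scoring compound-induced growth inhibition in DNA-repair-mutant yeast.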

[12] = NCI Yeast Anticancer Drug Screen. Data for the rad52 strain (AID 147);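 note: 0% = growth of vehicle-treated control cultures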; details: S. cerevisiae rad52 mutant growth inhibition, active compounds read high
Procedure, shortened: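 The repair-mutant yeast strain was incubated with compounds, then growth was read and inhibition derived relative to vehicle.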

[13] = NCI Yeast Anticancer Drug Screen. Data for the wt1 strain (AID 149);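 note: 0% = growth of vehicle-treated wt1 cultures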; details: S. cerevisiae wt1 strain (SPY 50644) growth inhibition, active compounds read high
Procedure, shortened: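 Readout: yeast growth inhibition, normalised to vehicle controls, in the wt1 strain exposed to test compounds.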

[14] = NCI Yeast Anticancer Drug Screen. Data for the rad50EPP+ strain (AID 151);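 note: 0% = growth of vehicle-treated control cultures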; details: S. cerevisiae rad50 mutant strain, active compounds read high
Procedure, shortened: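 Vehicle-normalised growth inhibition; rad50EPP+ yeast strain, altered in DNA damage repair, compound-treated.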

[15] = NCI Yeast Anticancer Drug Screen. Data for the mgt1 strain (AID 153); details: S. cerevisiae mgt1 mutant growth inhibition, active compounds read high
Procedure, shortened: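 Vehicle-normalized growth inhibition is determined in mgt1 yeast, a strain selected for a defined alteration in DNA repair or cell cycle control.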

[16] = NCI Yeast Anticancer Drug Screen. Data for the rad50 strain (AID 155);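 note: 0% = growth of vehicle-only cultures of the same strain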; details: S. cerevisiae rad50 strain growth inhibition, active compounds read high
Procedure, shortened: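 Compounds were tested on a yeast strain with an engineered DNA damage repair alteration; the reported value is growth inhibition normalised to vehicle treatment.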

[17] = at 5.0 µM (retest, dose inferred, filed as 0.5)
[18] = at 50.0 µM (retest, dose inferred, filed as 5.0)

Measured: growth inhibition

CC1C(NNc2ccccc2)Oc2cc3c(cc2C1c1ccccc1O)OCO3 (centres undefined)
inactive: [1]; [17] 34% | [2]; at 1.2 µM -4% | [2]; at 3.7 µM 54% | [3]; [17] -26% | [4]; at 1.2 µM -1% | [5]; [17] 47% | [6]; at 1.2 µM -11% | [6]; at 3.7 µM 68% | [6]; [17] 67% | [7]; at 1.2 µM 51% | [8]; at 1.2 µM -6% | [8]; at 3.7 µM 61% | [11]; at 1.2 µM 12%
active: [1]; at 11.0 µM 98% | [1]; at 33.0 µM 94% | [1]; [18] 97% | [1]; at 50.0 µM 88.2% | [1]; at 100.0 µM 94% | [2]; at 11.0 µM 99% | [2]; at 33.0 µM 93% | [2]; at 100.0 µM 93% | [3]; [18] 97% | [3]; at 50.0 µM 89.6% | [4]; at 3.7 µM 98% | [4]; at 11.0 µM 96% | [4]; at 33.0 µM 90% | [4]; at 100.0 µM 88% | [5]; [18] 97% | [5]; at 50.0 µM 90.8% | [6]; at 11.0 µM 98% | [6]; at 33.0 µM 93% | [6]; [18] 98% | [6]; at 50.0 µM 91.5% | [6]; at 100.0 µM 94% | [7]; at 3.7 µM 98% | [7]; at 11.0 µM 99% | [7]; at 33.0 µM 96% | [7]; at 100.0 µM 94% | [8]; at 11.0 µM 98% | [8]; at 33.0 µM 94% | [8]; at 100.0 µM 93% | [9]; at 1.2 µM 94% | [9]; at 3.7 µM 99% | [9]; at 11.0 µM 99% | [9]; at 33.0 µM 95% | [9]; at 100.0 µM 95% | [10]; [17] 83% | [10]; [18] 98% | [10]; at 50.0 µM 91.9% | [11]; at 3.7 µM 94% | [11]; at 11.0 µM 98% | [11]; at 33.0 µM 91% | [11]; at 100.0 µM 92%

Oc1c(Br)cc(Br)cc1C1CCCCC1
active: [12]; at 33.0 µM 97% | [12]; at 100.0 µM 98% | [13]; at 33.0 µM 97% | [13]; at 100.0 µM 98% | [14]; at 100.0 µM 87% | [15]; at 33.0 µM 97% | [15]; at 100.0 µM 98% | [16]; at 33.0 µM 95% | [16]; [18] 99% | [16]; at 50.0 µM 89.2% | [16]; at 100.0 µM 96% | [1]; [17] 71% | [1]; at 33.0 µM 96% | [1]; [18] 99% | [1]; at 50.0 µM 90.8% | [1]; at 100.0 µM 98% | [2]; at 33.0 µM 97% | [2]; at 100.0 µM 98% | [3]; [18] 98% | [3]; at 50.0 µM 91.8% | [4]; at 33.0 µM 98% | [4]; at 100.0 µM 99% | [5]; [18] 99% | [5]; at 50.0 µM 89.6% | [6]; at 33.0 µM 96% | [6]; [18] 98% | [6]; at 50.0 µM 89.8% | [6]; at 100.0 µM 97% | [7]; at 33.0 µM 91% | [7]; at 100.0 µM 96% | [8]; at 33.0 µM 91% | [8]; at 100.0 µM 96% | [9]; at 33.0 µM 95% | [9]; at 100.0 µM 97% | [10]; [18] 100% | [10]; at 50.0 µM 87.1% | [11]; at 33.0 µM 93% | [11]; at 100.0 µM 97%
inactive: [12]; at 1.2 µM -13% | [12]; at 3.7 µM -10% | [12]; at 11.0 µM -2% | [13]; at 1.2 µM -21% | [13]; at 3.7 µM -12% | [13]; at 11.0 µM -6% | [14]; at 1.2 µM 9% | [14]; at 3.7 µM 9% | [14]; at 11.0 µM 23% | [14]; at 33.0 µM 39% | [15]; at 1.2 µM 8% | [15]; at 3.7 µM 13% | [15]; at 11.0 µM 22% | [16]; at 1.2 µM -8% | [16]; at 3.7 µM -9% | [16]; [17] 39% | [16]; at 11.0 µM 5% | [1]; at 1.2 µM -9% | [1]; at 3.7 µM -3% | [1]; at 11.0 µM 5% | [2]; at 1.2 µM -22% | [2]; at 3.7 µM -4% | [2]; at 11.0 µM 3% | [3]; [17] -16% | [4]; at 1.2 µM 22% | [4]; at 3.7 µM 13% | [4]; at 11.0 µM 27% | [5]; [17] 41% | [6]; at 1.2 µM 7% | [6]; at 3.7 µM 19% | [6]; [17] 4% | [6]; at 11.0 µM 25% | [7]; at 1.2 µM -23% | [7]; at 3.7 µM -22% | [7]; at 11.0 µM -15% | [8]; at 1.2 µM -26% | [8]; at 3.7 µM -12% | [8]; at 11.0 µM -5% | [9]; at 1.2 µM -25% | [9]; at 3.7 µM -16% | [9]; at 11.0 µM 10% | [10]; [17] 44% | [11]; at 1.2 µM -16% | [11]; at 3.7 µM 1% | [11]; at 11.0 µM 15%

COc1ccc(NC(=S)N/N=C(\c2ccccc2)c2ccccn2)cc1
inactive: [12]; at 1.2 µM -3% | [12]; at 3.7 µM -3% | [12]; at 11.0 µM -3% | [12]; at 33.0 µM 59% | [13]; at 1.2 µM -4% | [13]; at 3.7 µM -3% | [13]; at 11.0 µM -3% | [13]; at 33.0 µM 50% | [14]; at 1.2 µM 0% | [14]; at 3.7 µM 4% | [14]; at 11.0 µM 5% | [14]; at 33.0 µM 3% | [14]; at 100.0 µM 55% | [15]; at 1.2 µM -1% | [15]; at 3.7 µM -6% | [15]; at 11.0 µM 8% | [15]; at 33.0 µM 52% | [16]; at 1.2 µM 0% | [16]; at 3.7 µM 1% | [16]; [17] 12% | [16]; at 11.0 µM -34% | [16]; at 33.0 µM 59% | [16]; at 50.0 µM 68.1% | [1]; at 1.2 µM 0% | [1]; at 3.7 µM -7% | [1]; [17] 13% | [1]; at 11.0 µM -5% | [1]; at 33.0 µM 61% | [2]; at 1.2 µM -4% | [2]; at 3.7 µM -4% | [2]; at 11.0 µM -6% | [2]; at 33.0 µM 65% | [3]; [17] -34% | [4]; at 1.2 µM -1% | [4]; at 3.7 µM -4% | [4]; at 11.0 µM -4% | [4]; at 33.0 µM 55% | [5]; [17] 33% | [6]; at 1.2 µM -6% | [6]; at 3.7 µM 4% | [6]; [17] 35% | [6]; at 11.0 µM 4% | [6]; at 33.0 µM -4% | [6]; at 100.0 µM 66% | [7]; at 1.2 µM -4% | [7]; at 3.7 µM -4% | [7]; at 11.0 µM -3% | [7]; at 33.0 µM 53% | [8]; at 1.2 µM -4% | [8]; at 3.7 µM -4% | [8]; at 11.0 µM -2% | [8]; at 33.0 µM 60% | [9]; at 1.2 µM -5% | [9]; at 3.7 µM -4% | [9]; at 11.0 µM 0% | [9]; at 33.0 µM 52% | [10]; [17] 55% | [11]; at 1.2 µM -3% | [11]; at 3.7 µM 0% | [11]; at 11.0 µM -2% | [11]; at 33.0 µM 51%
active: [12]; at 100.0 µM 96% | [13]; at 100.0 µM 95% | [15]; at 100.0 µM 95% | [16]; [18] 89% | [16]; at 100.0 µM 95% | [1]; [18] 75% | [1]; at 50.0 µM 74.7% | [1]; at 100.0 µM 95% | [2]; at 100.0 µM 95% | [3]; [18] 91% | [3]; at 50.0 µM 78.3% | [4]; at 100.0 µM 95% | [5]; [18] 88% | [5]; at 50.0 µM 79.2% | [6]; [18] 90% | [6]; at 50.0 µM 83.9% | [7]; at 100.0 µM 96% | [8]; at 100.0 µM 94% | [9]; at 100.0 µM 97% | [10]; [18] 90% | [10]; at 50.0 µM 83.7% | [11]; at 100.0 µM 95%

Source: PubChem BioAssay (NCI)
